Source: PubChem
CYP2C9 act – human CYP2C9 activators, primary screen, biochemical, luminescence; recombinant CYP2C9, luciferin-H conversion; hits give high values; factor 1 = untreated enzyme, 0 = blocked; actives 1.4% (n = 96,000); Cytochrome P450 2C9 (Homo sapiens), P11712; AID 1024, 2008; activation factor at 5 µM;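 active means activation factor of 2 or more for CYP2C9 at a 5 µM dose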;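 further: 0 = sulfaphenazole-blocked wells and 1 = vehicle-only wells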
Target sequence (P11712 whole entry, looked up): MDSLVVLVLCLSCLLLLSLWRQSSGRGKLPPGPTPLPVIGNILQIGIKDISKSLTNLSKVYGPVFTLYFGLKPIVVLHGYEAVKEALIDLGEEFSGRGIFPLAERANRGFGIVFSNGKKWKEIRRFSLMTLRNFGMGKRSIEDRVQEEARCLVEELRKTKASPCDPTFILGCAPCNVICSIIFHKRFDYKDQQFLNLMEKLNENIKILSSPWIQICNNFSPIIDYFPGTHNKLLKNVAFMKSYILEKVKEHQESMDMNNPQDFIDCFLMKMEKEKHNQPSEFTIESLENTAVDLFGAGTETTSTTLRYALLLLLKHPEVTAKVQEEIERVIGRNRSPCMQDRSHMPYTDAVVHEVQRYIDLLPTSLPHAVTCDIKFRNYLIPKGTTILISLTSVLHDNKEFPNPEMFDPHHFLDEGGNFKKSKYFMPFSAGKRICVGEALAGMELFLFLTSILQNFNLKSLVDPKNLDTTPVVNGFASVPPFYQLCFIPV
CYP2C9 inh – blockers of cytochrome P450 2C9 activity – biochemical, luminescence, ADME assay, primary screen; AID 777, 2007; actives 20% (n = 96,000); inhibition, % at 5 µM; CYP2C9 Supersomes, luciferin-H conversion;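 active means blocking of liver enzyme CYP2C9 beyond about 50% at 5 µM, limit read from the data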
CYP2C19 inhib – blockers of cytochrome P450 2C19 activity – biochemical, luminescence, ADME assay, primary screen | CYP2C19 Supersomes, luciferin-H EGE luminescence, 30 min | inhibition, % at 5 µM | actives 21% (n = 96,000);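 active means CYP2C19 inhibition above a set limit at 5 µM in the primary screen, cut at about 50% in these data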;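 further: plate controls were negative control wells for no effect and 2.5 mM tranylcypromine positive control for full effect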
PLAP act – PLAP enzyme activators, biochemical, luminescence, HTS. Alkaline phosphatase, placental type (Homo sapiens), P05187. purified PLAP enzyme, luminescent substrate read-out; hits give high values. activation fold at 20 µM. actives 1.2% (n = 96,000). AID 696, 2007; in the data active means activation fold above about 2
CYP2C19 activ – human CYP2C19 activators, primary screen, biochemical, luminescence | recombinant CYP2C19, luciferin-H EGE luminescence; hits give high values; 0 = fully inhibited enzyme, 1 = untreated enzyme | activation factor at 5 µM | Cytochrome P450 2C19 (Homo sapiens), P33261 | 96,000 tested, under 10 active | AID 1025, 2008;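 active means activation factor of at least 2 at 5 µM in the primary screen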;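 further: 0 = wells with 2.5 mM tranylcypromine and 1 = vehicle-only wells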
Starred values were filed as active, the others as inactive. Hits are enriched below; roughly 31% of the tested compounds scored in any of these assays.

SMILES	CYP2C9 act	CYP2C9 inh	CYP2C19 inhib	PLAP act	CYP2C19 activ
COC(C(=O)Nc1ccccc1F)c1ccccc1 (stereo not given)	1.1	-13	66*	1.1	0.3
CC1Cc2ccccc2N1C(=O)CCn1c(=O)oc2ccccc21 (stereo not given)	0.2	77*	94*	1.4	0.1
CCCc1[nH]c(=O)c(C#N)c2c1COC(C)(C)C2	0.8	20	66*	1	0.3
Cn1ncc(C#N)c1NC(=O)c1cc(-c2ccccc2Cl)on1	0.8	19	-1	1.2	1
CCOc1ccc2[nH]c(=O)c(CN(Cc3ccc(C)cc3)C(=O)N3CCCC3)cc2c1	1	-2	10	0.9	0.9
O=C(O)CCCCCNS(=O)(=O)c1cccc2nsnc12	1.7	-68	-5	1	1.1
CC1(C)CC(O)(CCNCc2ccc3c(c2)OCO3)CCO1 (stereo not given)	0.7	32	12	1.2	0.9
CCOC(=O)C(OC(=O)c1sc(=S)n(C)c1C)C(C)=O (stereo not given)	0.8	16	0	1.6	1
O=C(c1ccccc1)c1ncc(C(F)(F)F)cc1Cl	1.1	-9	65*	1.2	0.4
O=C(COC(=O)c1cc(S(=O)(=O)N2CCOCC2)ccc1Cl)Nc1ccc2c(c1)OCO2	0.4	61*	68*	1	0.3
COc1ccnc(NCc2cccc(C(F)(F)F)c2)c1C#N	0.9	14	54*	1.2	0.5
O=C(O)C1C2C=CC(C3CC23)C1C(=O)N1CCc2ccccc21 (stereo not given)	1.1	-8	-17	1.1	1.2
O=C(NCc1ccccc1)c1c(O)c2cccc3c2n(c1=O)CCC3	0.9	8	27	1.5	0.7
Cc1cc(C)cc(CSc2nnc(C)c(=O)[nH]2)c1	0.1	86*	16	0.9	0.8
Cc1ccc(O)c(-c2cc(-c3ccccc3F)[nH]n2)c1	0.9	13	11	0.9	0.9
CC1CCCN(S(=O)(=O)c2ccc(NC(=O)Cn3nnc(-c4ccccc4F)n3)cc2)C1 (stereo not given)	0	99*	62*	0.8	0.4
O=C(c1nn2c(C(F)(F)F)cc(-c3ccco3)nc2c1Br)N1CCCc2ccccc21	0.2	76*	79*	1.4	0.2
CC(Oc1ccc(Cl)cc1Cl)C(=O)Nc1ccc2oc(-c3ccncc3)nc2c1 (stereo not given)	0.4	61*	55*	1.1	0.4
O=C(OC1CCc2ccccc2C1=O)c1ccccc1O (stereo not given)	0.1	90*	82*	0.8	0.2
CCOC(=O)c1cc(CN2CCOCC2)oc1-c1ccccc1	0.8	22	26	1.5	0.7
Cc1cccc(-n2c(CCn3nc(C)c([N+](=O)[O-])c3C)n[nH]c2=S)c1	0.7	26	8	2.1*	0.9
Cc1ccc(C(=O)Oc2ccc3c(c2)ncn3C)cc1	1.3	-26	-5	1.3	1
CCOc1cc(C=O)ccc1OCCSc1ccc(Cl)cc1	0.2	81*	28	1.2	0.7
Cc1cccc(NC(=O)Cn2cccc2)c1	0.8	22	24	1	0.8
CSc1nc(Oc2ccc3ccccc3c2)c2ccccc2n1	0.6	36	38	1.1	0.6
O=S(=O)(Nc1ccc(Cc2ccncc2)cc1)c1cccs1	0	99*	100*	1.1	0
O=c1[nH][nH]cc1C=Nc1ccccc1O	0.9	10	5	1.2	1
COc1ccc2ccc(Oc3ncccn3)cc2c1	1	-2	36	0.9	0.6
O=C(CN(Cc1ccco1)C(=O)CCC(=O)Nc1ccccn1)NCCc1ccccc1	0.4	58*	69*	1.7	0.3
